Among the data in PubChem BioAssay AID1345085 (National Center for Advancing Translational Sciences (NCATS), 2018) are Potency values, retold here.

Inconclusive results are not listed. Active and inactive are the calls of the source. The call rests on the fitted dose curve; in most records, active means well fitted cell-killing curve with a large enough effect; inconclusive means small, poorly fitted or top-dose-only effect, or effect the other way; inactive means no such curve, though single readings can be large or run the other way.
Potency means the concentration at half of the fitted maximal effect.

The subject of the test is CAOV3. The test can be described thus: Confirmatory qHTS for gynecologic anti-cancer compounds from libraries of approved drugs and bioactive compounds. Further: nearly all actives have a fitted effect of over 55% in size. The following applies: gynecologic cancer cell panel viability, ATPlite luminescence, 48 h; series mostly up to 57.6 µM. A digest of the protocol: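 Cells (1,000/well) were plated, left 16 h at 37 C/5% CO2, then given compound at 11 concentrations (1:3) from 57.5 uM to 0.977 nM for 48 h. ATPlite luminescence after 15 min at room temperature gave IC50 values.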
Take `O=c1c2ccccc2nc2n1CCc1c-2[nH]c2ccccc12`: the Potency result was “inactive”.

On to `Cc1ccc(C(=O)Nc2ccc(CN3CCN(C)CC3)c(C(F)(F)F)c2)cc1C#Cc1cnc2[nH]ncc2c1`, for which the Potency is 30.6 µM (active).

Take `CN(C)CC/C=C1\c2ccccc2COc2ccccc21`: the Potency result is “inactive”.

Take `COc1ccc2c(c1)c(CC(=O)O)c(C)n2C(=O)c1ccc(Cl)cc1`: the Potency result was “inactive”.

Consider `O=c1[nH]c(=O)n([C@H]2C[C@H](O)[C@@H](CO)O2)cc1Br`, for which the Potency result is “inactive”.

Consider `Cc1ccc(C(=O)N(CCCN)C(c2oc3cc(Cl)ccc3c(=O)c2Cc2ccccc2)C(C)C)cc1` (stereo not drawn), for which the Potency was 27.3 µM (active).

For the compound `CCN1CCN(Cc2ccc(-c3cc4c(NC(C)c5ccccc5)ncnc4[nH]3)cc2)CC1` (stereo not drawn), the Potency is 27.3 µM (active).

Consider `CCOc1cc2ncc(C#N)c(Nc3ccc(F)c(Cl)c3)c2cc1NC(=O)/C=C/CN(C)C`, for which the Potency is 19.3 µM (active).

For the compound `COC(C(=O)N1Cc2[nH]nc(NC(=O)c3ccc(N4CCN(C)CC4)cc3)c2C1)c1ccccc1` (stereo not drawn), the Potency was 1.53 µM (active).

On to `CN(C)C/C=C/C(=O)Nc1cc2c(Nc3ccc(F)c(Cl)c3)ncnc2cc1OC1CCOC1` (stereo not drawn), for which the Potency was 10.9 µM (active).

Take `COc1ccc(CCC(=O)c2c(O)cc(O[C@@H]3O[C@H](CO)[C@@H](O)[C@H](O)[C@H]3O[C@@H]3O[C@@H](C)[C@H](O)[C@@H](O)[C@H]3O)cc2O)cc1O`: the Potency result is “inactive”.

Regarding `COc1cc(Nc2c(C#N)cnc3cc(OCCCN4CCN(C)CC4)c(OC)cc23)c(Cl)cc1Cl`, the Potency is 27.3 µM (active).

Regarding `Cc1cc(Nc2nc(N[C@@H](C)c3ccc(F)cc3)c(C#N)cc2F)n[nH]1`, the Potency is 17.2 µM (active).
